Measured values as given in ChEMBL document CHEMBL4513216, “Probing the Open Global Health Chemical Diversity Library for Multistage-Active Starting Points for Next-Generation Antimalarials” (ACS Infect Dis, 2020).
Screen size: about 68,000 compounds; about 2,700 (4%) showed an effect of 50% or more. Shown is part of a subset that was picked to be rich in strong results.

Each compound was assayed on Plasmodium berghei (assay: Screen against P. berghei liver stage (PbLuc), transformed with Luciferase, at 2uM). Details: tested at 2 uM.
Assay type: functional, HepG2

Structure (SMILES)	INHIBITION [%]
CCC(C)n1cnc(S(=O)(=O)N(C)C)c1 (centres undefined)	-15.03
CC(C)c1nc2n(n1)CC(NCc1nnc(C3CC3)o1)CC2 (centres undefined)	-30.61
CCc1ncc(-c2cn(CCSc3ncn[nH]3)nn2)cn1	-5.87
COCCN1C[C@@H]2CC[C@H]1CN(Cc1cc(=O)c3cc(C)ccc3[nH]1)C2	-23.58
Cc1ccc(NC2CCN(C(=O)CC3CCCO3)CC2)nn1 (centres undefined)	-3.38
Cc1n[nH]c2c1C(c1cnn(C)c1)SCC(=O)N2 (centres undefined)	73.96
Cc1nc(CN2CCN(C(=O)CCc3ccco3)CC2)cs1	60.09
O=C(CC1COCCN1C(=O)c1cscn1)c1ccccc1 (centres undefined)	5.43
O=C(O)Cn1ccc(=O)c2cc(F)ccc21	3.88
Cc1ccc(N2CCN(C3CCc4ccccc4C3)CC2)nn1 (centres undefined)	30.66
O=C(NC1CCC1)[C@@H]1CCO[C@@H]2CCN(C3CCCC3)C[C@@H]21	23.93
Cc1cc(-c2nccs2)nc(C2CCN(Cc3ccc(F)cc3)CC2)n1	-12.17
CC(C)c1ccc(CS(=O)(=O)Cc2nc(N)nc(N(C)C)n2)cc1	64.9
COc1ccc(CN2CCC(O)(CN3CCCCC3)C2)c(C)c1 (centres undefined)	-1.21
CC(C)=CCCC(C)CN1CCC(n2cc(C(C)(C)O)nn2)CC1 (centres undefined)	15.27
Cn1ccnc1CN(Cc1cccnc1)CC1CCCO1 (centres undefined)	41.82
Cc1nc(-c2ccsc2)ccc1C(=O)NCCCN1CCOCC1	-10.47
O=C(CN1C[C@@H]2CC[C@H]1CN(Cc1ccccn1)C2)NCc1cccs1	52.98
CN1CCc2[nH]nc(C(=O)N3CCCC4(CN(C)C(=O)O4)C3)c2C1 (centres undefined)	-15.16
Cc1cccc(CN2CCc3ncnc(-c4ccsc4)c3CC2)n1	-1.33
O=C1Nc2ccccc2CNC12CCN(CC1CC1)CC2	58.42
Cc1ncccc1NC(=O)[C@H]1C[C@@H]2CCN(Cc3ccsc3)C[C@H]2O1	-30.39

Structure (SMILES)	INHIBITION [%]
CCc1nccn1C1CCCN(C(=O)c2ccn(-c3ccccc3)n2)C1 (centres undefined)	6.54
O=C1C[C@@H]2CC[C@H](CN1)N2C(=O)CCCc1ccc(Cl)cc1	-29.06
COCCN1CCC(CNC(=O)C2(c3cc(C)cc(C)c3)CCC2)C1 (centres undefined)	-36.13
CN(CCCOc1ccccc1)C(=O)c1csc(-c2nnc[nH]2)n1	35.94
c1ccc(NC[C@@H]2CCC[C@@H]3CN(Cc4nccs4)C[C@@H]32)nc1	38.11
O=C(c1ccccc1O)N1CCN(C(=O)C2CCC2)CC1	51.31
CC(=O)N1CCOC(c2cc(N3CC(O)C3)nc(C)n2)C1 (centres undefined)	18.8
CC1c2ncc(Cn3cncn3)n2CCN1C(=O)c1ccccn1 (centres undefined)	23.97
COc1ccc(F)cc1S(=O)(=O)N1CCC(Oc2ccc(Cl)cn2)CC1	54.73
O=C(NCc1ccccn1)C1CN(c2nc3ccccc3s2)CCN1 (centres undefined)	56.21
CCN(C)C[C@@H]1CN(S(=O)(=O)c2ccc(C#N)cc2)C[C@@H]1CO	14.82
Cc1nc(NC(=O)CN2CCc3c(nc(C(C)C)n3C)C2)sc1C	-1.14
CCN1CCCC(O)(CNCc2ccc3c(c2)OCO3)C1 (centres undefined)	35.84
O=C(NCCCN1CCN(c2ncccn2)CC1)Nc1ccccn1	7.62
CNC(=O)CCN(C)c1nc(-c2ccncc2)nc2c1CCNC2	24.54
COc1cc(Cl)c(NC(=O)NCCn2cccc2)cc1OC	-23.44
CC(C)[C@@H](CO)Nc1cc(-c2cn[nH]c2)ncn1	21.81
O=C(CC1CC1)N[C@@H]1CN(Cc2ccccn2)C[C@@H]2CCCO[C@@H]21	-5.84
COc1cccc(CN(C)Cc2cccc(C#N)c2)c1OC	3.3
O=S(=O)(N1CCCC1)N1CC(c2ccnc(Nc3ccccn3)n2)C1	17.72
CCn1cnnc1CNC(=O)c1cc(Cl)ccc1F	54.99
Cn1ccnc1CN1CCC2(CC1)CN(c1cncnc1)C(=O)CO2	7.71

Structure (SMILES)	INHIBITION [%]
COc1cccc(CNC(=O)CCC2=Nc3ccccc3S(=O)(=O)N2)c1	-1.65
CC1CN(Cc2cnn(C)c2)CCN1c1ccc2nncn2n1 (centres undefined)	62.13
O=c1n(CC2CC2)nc(C2CCNCC2)n1Cc1ccccc1	51.19
CC(Cn1cccn1)NCc1nc(-c2ccc3c(c2)OCO3)no1 (centres undefined)	-35.26
COCC(=O)N1CCN(C(=O)Cc2cccs2)[C@H]2CS(=O)(=O)C[C@H]21	54.47
CCn1c(CN(C)C)nnc1C1CCN(Cc2ccncc2)CC1	11.74
Cc1noc(C2CCN(Cn3cc(Cl)cn3)CC2)n1	-16.03
COc1cc(C2(C(=O)N3CCN(CC(C)O)CC3)CC2)ccc1C (centres undefined)	-71.2
CN(C)c1ncc(CNC(=O)Nc2ccc(C(F)(F)F)cc2)n1C	47.59
O=c1[nH]c2ccccc2c2c1CCO2	-66.7
CC(C)CNC(=O)[C@H]1CCS(=O)(=O)[C@@H]2CN(Cc3ccc(Cl)cc3)C[C@H]12	8.13
CN(C)CCN1C(=O)CC[C@@H]2[C@H]1CCN2C(=O)c1ccc(C#N)cc1	33.35
O=C(CC1CCCC1)N1C[C@@H]2C[C@@H]1CN2	30.4
OCC1(NCc2cccc(-n3cccn3)c2)CCOCC1	-2.38
c1ccc(-c2nc(CNC3CCc4ncnn4C3)cs2)cc1 (centres undefined)	-7.88
Cn1cccc1C(=O)N1CC[C@H]2[C@H]1CCN2CC1CC1	-0.23
Cc1cc(C[C@@H]2COC[C@H]2NCc2ccccc2C(F)(F)F)on1	32.31
CC(C)Oc1ccccc1CNC(=O)N(C)C(C)CS(C)(=O)=O (centres undefined)	-25.21
Cc1nc(C(=O)N(C)[C@@H]2CCC[C@@H](Oc3ccccc3)[C@@H]2O)co1	9.47
O=C(NCc1ccco1)[C@H]1C[C@@H]2CCN(c3nncs3)C[C@H]2O1	-2.66
CSc1nc(C)cc(N2CCC(c3ncc[nH]3)CC2)n1	-69.92
Cc1nnc(NC(=O)c2c3c(nn2C2CCS(=O)(=O)C2)CCC3)s1 (centres undefined)	48.68

Structure (SMILES)	INHIBITION [%]
CCc1c(C)nn2c(O)cc(C3CCN(C(=O)C4CC4)C3)nc12 (centres undefined)	11.53
CN(CCCOc1ccccc1)S(=O)(=O)c1cnn(C)c1	-2.63
Nc1cc2c(nn1)CCN(C(=O)CCCC1CCCCC1)C2	-33.92
Cc1cc(C(=O)N2C[C@@H]3COC[C@]3(CN(C)C)C2)c(C)o1	39.57
c1cnc(N2CCC3(CC2)CN(CC2CC2)c2ccccc23)nc1	-59.24
Cn1ccnc1C(O)c1ccccc1N1CCN(Cc2ccsc2)CC1 (centres undefined)	-16.2
Cc1cccc(C(=O)NC2CCN(c3cnn(C)c3)C2=O)c1C (centres undefined)	13.53
O=C1COC2(CCN(CC3CC3)CC2)CN1c1cncnc1	-59.44
CNC(=O)c1ccc(NC(=O)NC(C)c2cc(C)oc2C)c(C)c1 (centres undefined)	41.05
CN(C)c1nccc(N(C)Cc2ncnn2C)n1	65.42
Cc1nc(CNCc2c(C)nn(C)c2N2CCOCC2)cs1	-14.3
Cc1ccc(S(=O)(=O)NC[C@H]2OC[C@@H](NCc3ccccc3)[C@@H]2O)cc1	75.87
CC(C)c1noc(CNc2ccc(OC(F)F)cc2OC(F)F)n1	-70.61
COc1ccc2cnn(CC(=O)NC3CCCC3)c(=O)c2c1OC	45.14
CSCCC(=O)N1CCN(CC(C)O)CC1 (centres undefined)	52.3
O=C(COCc1ccccc1)Nc1ccccn1	62.51
CCCN1CCCC2(CCN(S(=O)(=O)c3cccnc3)C2)C1=O (centres undefined)	11.9
OCCN1CCN(Cc2coc(-c3ccccc3Cl)n2)CC1	58.53
O=C(CSC1CCCC1)N1CCN(c2ccc(-n3cncn3)nn2)CC1	15.96
Cc1noc(C2CCN(C(C)c3nc(C(C)(C)C)no3)CC2)n1 (centres undefined)	11.42
CN(C)Cc1ccccc1Cn1cncc1-c1cnn(C)c1	55.3
COCCNC(=O)C1CN(Cc2csc(C)n2)Cc2ccnn2C1 (centres undefined)	47.54

Structure (SMILES)	INHIBITION [%]
Cc1nc(C)c(CNCC2CCCn3ccnc32)s1 (centres undefined)	50.59
CCN(Cc1ccoc1)C(=O)C1CN(C(=O)OC(C)(C)C)C1	52.03
COC(C)(C)C(=O)N1Cc2cnc(C(C)(C)C)nc2C1	-82.18
Cc1cccc(CN2CCO[C@H]3[C@@H](OCc4ccncc4)CC[C@@H]32)n1	15.78
O=C([C@@H]1CCCN1c1nccc(Nc2ccccc2)n1)N1CCCCC1	-16.43
Cc1ccoc1C1=NNC(=CN2CCn3c(C)nnc3C2)O1	-9.22
O=C(Nc1ccccc1-c1ccccc1)N1C[C@@H]2CNC[C@]2(C(=O)O)C1	14.54
CCC(=O)N1CCC2(CC1)CNC(=O)c1cc(C)ccc1O2	61.99
O=C(NC1CCCC1)c1nc(COc2ccc3c(c2)OCO3)no1	-11.86
Cc1nccn1CCN(C)C(=O)C1CCN(C(=O)C2CCC2)CC1	20.45
CNC(=O)CN1CCOCC2(CCCN(Cc3ccc(F)cc3)C2)C1 (centres undefined)	34.24
CCC(=O)N(CC)CCc1nccs1	36.57
CCn1c(-c2ccccc2)nn(CC(=O)NCCc2ccc(C)s2)c1=O	47.25
Cc1cn(Cc2ccccc2)nc1N	43.77
CN(C)CCCN1CC2(CCN(C3CCCOC3)CC2)OC1=O (centres undefined)	24.81
CCCNc1ncc(CN2CCC3(CCNC(=O)CC3)CC2)cn1	56.78
CCc1cc(NC(=O)C2CCCN(C(=O)c3ccncc3)C2)[nH]n1 (centres undefined)	-7.81
CSc1nccc(N2CCC3(CCCN(CCc4ccccc4)C3)C2)n1 (centres undefined)	-31.44
COC(=O)CN(C(=O)c1ccc(Cl)o1)c1cccc(F)c1	34.65
Nc1nc(CCNc2ncnc3c2CCN(C(=O)C2CC2)C3)cs1	-26.81
Cc1ccc(OCCN(C)Cc2nc3c(cnn3C)c(=O)[nH]2)cc1	78.42
